These results are taken from PubChem BioAssay (NCATS).

Where “and” joins values, the source holds several entries; their conditions need not be identical. Equal values may be shown once. Values without a mark were called inactive. Inconclusive results are not listed. Calls of active or inactive are those of the source. Calls follow the shape of the dose curve; as a rule, active = well fitted curve in the direction sought with a large enough effect; inconclusive = small, poorly fitted or top-dose-only effect, or another doubt; inactive = no such curve, though single readings can be large; an effect the other way counts as inactive or inconclusive.

Assay [1] deals with Cytochrome P450 2C9 (Homo sapiens) (UniProt P11712). Description: qHTS Assay for Inhibitors and Substrates of Cytochrome P450 2C9 (AID 883). Also: nearly all actives have a fitted effect of over 60% in size. Also: potency is read from the fitted curve at half-maximal effect. As to activity change, negative = inhibition: % is scaled to controls: 0 for no effect and ±100 for the full control effect. An outline of the steps: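 Inhibition of CYP2C9 is scored as loss of luminescence, with 57uM sulphaphenazole defining 100% inhibition. Substrate Luciferin-H is used at 100uM, equal to its KM; enzyme at 10nM in 25mM KPO4, 60 min at 37C with NADPH regeneration.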

Assay [2] addresses Cytochrome P450 3A4 (Homo sapiens) (UniProt P08684). As to the kind of experiment: qHTS Assay for Inhibitors and Substrates of Cytochrome P450 3A4 (AID 884). Also: nearly all actives have a fitted effect of over 50% in size. Also: potency is read from the fitted curve at half-maximal effect. As to activity change, negative = inhibition: series mostly up to about 57 µM; % is scaled to controls: 0 for no effect and ±100 for the full control effect. An outline of the steps:
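20 nM human CYP3A4 with 25 uM Luciferin-PPXE (at KM) in 200 mM KPO4, preincubated 10 min with compound; NADPH regeneration started a 60 min RT reaction. Luciferin detected by luminescence, normalized to 57 uM ketoconazole as full inhibition.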

Assay [3] concerns the target Cytochrome P450 2D6 (Homo sapiens) (UniProt P10635). Description: qHTS Assay for Inhibitors and Substrates of Cytochrome P450 2D6 (AID 891).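 Also: luciferin methyl ether substrate demethylated by CYP2D6 with NADPH regeneration; % is scaled to controls: 0 for no effect and ±100 for the full control effect; nearly all actives have a fitted effect of over 60% in size.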 In short, it runs like this: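 Human CYP2D6 (5 nM) with 30 uM Luciferin-ME EGE (at Km) in 100 mM KPO4, compound preincubated 10 min, then NADPH regeneration system for 60 min at room temperature. Luciferin read by luminescence; normalized to 1.43 uM quinidine.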

Assay [4] concerns the target Cytochrome P450 2C19 (Homo sapiens) (UniProt P33261). Description: qHTS Assay for Inhibitors and Substrates of Cytochrome P450 2C19 (AID 899). Also: nearly all actives have a fitted effect of over 60% in size. Also: potency is read from the fitted curve at half-maximal effect. An outline of the steps:
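5nM enzyme + 10uM Luciferin-H EGE (=KM), 50mM KPO4; cpd pin-transferred, 10 min 37C; NADPH regen, 60 min 37C; stopped w/ luciferin detection reagent, 20 min; luminescence. Normalized to 57uM ketoconazole (AC100).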
On the technique in general: qHTS replaces the single test concentration by a dilution series.

Assay [5] addresses Cytochrome P450 3A4 (Homo sapiens) (UniProt P08684). Description: qHTS Assay for Activators of Cytochrome P450 3A4 (AID 885). Also: nearly all actives have a fitted effect of over 65% in size. In short, it runs like this:
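Human CYP3A4 (20 nM) with Luciferin-PPXE at 25 uM (its KM) in 200 mM KPO4; 10 min compound preincubation, then NADPH regeneration and 60 min reaction at RT. Luciferin read by luminescence; normalized to 57 uM ketoconazole full inhibition.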

Chain of Cytochrome P450 2D6 (Homo sapiens) (P10635 whole entry, looked up): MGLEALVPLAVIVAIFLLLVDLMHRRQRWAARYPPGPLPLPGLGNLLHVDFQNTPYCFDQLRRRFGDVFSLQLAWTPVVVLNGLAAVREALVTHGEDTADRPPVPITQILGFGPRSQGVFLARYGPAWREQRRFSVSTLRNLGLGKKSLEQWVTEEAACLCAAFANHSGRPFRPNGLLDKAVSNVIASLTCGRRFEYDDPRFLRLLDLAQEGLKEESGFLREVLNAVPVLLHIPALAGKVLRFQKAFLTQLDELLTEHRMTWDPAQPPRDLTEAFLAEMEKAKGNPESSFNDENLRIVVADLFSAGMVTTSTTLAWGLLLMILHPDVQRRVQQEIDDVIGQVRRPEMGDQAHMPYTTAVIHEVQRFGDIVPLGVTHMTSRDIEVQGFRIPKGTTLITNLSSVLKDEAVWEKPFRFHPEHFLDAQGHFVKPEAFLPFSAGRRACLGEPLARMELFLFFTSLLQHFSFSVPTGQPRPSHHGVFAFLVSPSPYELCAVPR
Chain of Cytochrome P450 3A4 (Homo sapiens) (P08684 whole entry, looked up): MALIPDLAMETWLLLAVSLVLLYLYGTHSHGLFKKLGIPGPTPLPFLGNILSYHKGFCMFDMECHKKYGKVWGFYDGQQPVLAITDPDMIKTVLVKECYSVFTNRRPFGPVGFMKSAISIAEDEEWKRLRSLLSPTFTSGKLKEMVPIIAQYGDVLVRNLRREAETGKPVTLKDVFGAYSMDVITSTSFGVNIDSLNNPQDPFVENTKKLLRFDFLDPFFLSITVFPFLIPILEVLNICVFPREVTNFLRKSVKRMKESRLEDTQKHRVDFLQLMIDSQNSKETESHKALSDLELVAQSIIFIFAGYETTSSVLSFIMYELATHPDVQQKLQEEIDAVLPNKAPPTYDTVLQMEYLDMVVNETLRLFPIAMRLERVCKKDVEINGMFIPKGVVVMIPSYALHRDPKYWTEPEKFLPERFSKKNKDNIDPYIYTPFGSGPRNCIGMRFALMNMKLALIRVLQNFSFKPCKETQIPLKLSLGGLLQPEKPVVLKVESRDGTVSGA
Chain of Cytochrome P450 2C9 (Homo sapiens) (P11712 whole entry, looked up): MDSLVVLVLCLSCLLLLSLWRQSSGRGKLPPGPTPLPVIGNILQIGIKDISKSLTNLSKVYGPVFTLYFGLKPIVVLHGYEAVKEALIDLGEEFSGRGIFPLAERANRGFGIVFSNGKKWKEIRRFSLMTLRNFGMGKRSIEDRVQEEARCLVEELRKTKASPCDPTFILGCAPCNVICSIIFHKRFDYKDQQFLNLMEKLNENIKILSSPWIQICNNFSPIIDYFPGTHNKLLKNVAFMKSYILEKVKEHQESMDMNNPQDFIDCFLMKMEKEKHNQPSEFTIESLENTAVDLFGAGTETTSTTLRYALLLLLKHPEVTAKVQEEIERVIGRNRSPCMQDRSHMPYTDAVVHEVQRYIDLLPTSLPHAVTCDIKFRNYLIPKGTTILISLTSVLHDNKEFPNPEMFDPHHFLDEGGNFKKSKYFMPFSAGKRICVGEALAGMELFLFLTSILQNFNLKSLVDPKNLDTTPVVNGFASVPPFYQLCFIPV
Chain of Cytochrome P450 2C19 (Homo sapiens) (P33261 whole entry, looked up): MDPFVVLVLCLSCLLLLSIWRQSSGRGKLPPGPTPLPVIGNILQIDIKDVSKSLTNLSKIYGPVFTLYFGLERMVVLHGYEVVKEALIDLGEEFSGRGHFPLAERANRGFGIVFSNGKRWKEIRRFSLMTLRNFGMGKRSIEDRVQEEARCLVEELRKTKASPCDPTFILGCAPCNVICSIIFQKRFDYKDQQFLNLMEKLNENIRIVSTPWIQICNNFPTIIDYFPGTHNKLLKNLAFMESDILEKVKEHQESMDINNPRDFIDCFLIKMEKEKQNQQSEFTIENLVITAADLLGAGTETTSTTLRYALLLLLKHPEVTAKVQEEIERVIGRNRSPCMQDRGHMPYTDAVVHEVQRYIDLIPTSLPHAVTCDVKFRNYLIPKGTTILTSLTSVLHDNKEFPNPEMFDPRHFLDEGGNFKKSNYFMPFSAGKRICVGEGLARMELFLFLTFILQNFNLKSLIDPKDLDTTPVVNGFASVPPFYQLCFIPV

As to `COC1C(O)COC1/C=C/c1ccccc1` (centres undefined), the Potency result in assay [1], in assay [3] and in assay [4] was “inactive” in each case. Besides, in assay [2], the activity change, negative = inhibition was -19.7% [at 11.4 µM].
As to `CC12CC3OS(=O)OC3CC3C4C(C(OCc5ccccc5)C31)C42` (centres undefined), the Potency entry in assay [1] and in assay [3] was “inactive” throughout. In addition, the activity change, negative = inhibition in assay [2] was -26.1% [at 11.4 µM].
As to `CC1CCC(C(=O)O)NC1c1ccc(C#CCN(C)C)cc1` (centres undefined), the Potency entry in assay [1] and in assay [3] was “inactive” throughout. Further, the activity change, negative = inhibition in assay [2] is -30.5% [at 11.4 µM].
Take `CNc1ccccc1C(=O)OCC(=O)c1ccccc1`: the Potency entry in assay [1] and in assay [3] was “inactive” in each case. The activity change, negative = inhibition in assay [2] was -18.7% [at 11.4 µM].
Consider `C=CCC1C=CC(OC(=O)OCC)C(COC(=O)OCC)O1` (centres undefined), for which the Potency result in assay [1] and in assay [3] was “inactive” each time. In addition, in assay [2], the activity change, negative = inhibition is -26.9% [at 11.4 µM].
As to `OCC1OC(C#Cc2ccccc2)C=CC1OCc1ccccc1` (centres undefined), the Potency result in assay [1] and in assay [3] was “inactive” each time. For the same compound, the activity change, negative = inhibition in assay [2] was -24.2% [at 11.4 µM].
As for `COc1ccc(O[C@H]2C=C[C@@H](c3ccccc3)O[C@H]2COC(=O)CC/C(C)=N\O[C@@H](C)c2cn([C@H](CO)Cc3ccccc3)nn2)cc1`, the Potency in assay [1] was 1.26 µM (active); in assay [2], 3.98 µM (active) and 5.01 µM (active); in assay [4], 63.1 nM (active) and 631 nM (active). In addition, the activity change, positive = activation in assay [5] was -87.6% [at 11.4 µM] and -97.7% [at 11.4 µM].
Take `CC1CCC(C(=O)O)NC1c1ccc(-c2ccco2)cc1` (centres undefined): the Potency entry in assay [1] and in assay [3] was “inactive” each time. For the same compound, the activity change, negative = inhibition in assay [2] was -4.5% [at 11.4 µM].
As for `CC1C=CCCOC1c1ccccc1` (centres undefined), the Potency entry in assay [1] and in assay [3] was “inactive” in each case. Further, the activity change, negative = inhibition in assay [2] is -13.6% [at 11.4 µM].
For the compound `CCN1C(C)=C(C(=O)OC)C(c2ccccc2)N2C(=O)[C@](O)(C(=O)OC)CC(C(C)=O)=C12` (some centres undefined), the Potency entry in assay [1], in assay [3] and in assay [4] was “inactive” in each case. Also, the activity change, negative = inhibition in assay [2] is -13.9% [at 11.4 µM].
As to `COC(=O)NC(CC(C)=O)c1cccc(C(F)(F)F)c1` (centres undefined), the Potency result in assay [1] and in assay [3] was “inactive” throughout. For the same compound, the activity change, negative = inhibition in assay [2] was -14.1% [at 11.4 µM].
`CC1(C)OC(C(O)(c2cccc3c2oc2ccccc23)c2cccc3c2oc2ccccc23)C(C(O)(c2cccc3c2oc2ccccc23)c2cccc3c2oc2ccccc23)O1` (centres undefined): the Potency result in assay [1], in assay [3] and in assay [4] was “inactive” throughout. Also, in assay [2], the activity change, negative = inhibition was -15.2% [at 11.4 µM].
Take `COC(=O)NC(c1ccc2ccccc2c1)C(C(C)=O)C(=O)OC` (centres undefined): the Potency result in assay [1] and in assay [3] was “inactive” throughout. Further, the activity change, negative = inhibition in assay [2] is -19.4% [at 11.4 µM]. Further, the Potency in assay [4] was 1.26 µM (active).
On to `COc1ccc(O[C@H]2C=C[C@@H](c3ccccc3)O[C@H]2CO/N=C2/c3cc(OC)ccc3O[C@@H](c3cccc(OC)c3)[C@H]2O)cc1`, for which the Potency in assay [1] was 3.16 µM (active); in assay [2], 3.16 µM (active); in assay [4] it was 0.501 µM (active). Further, the activity change, positive = activation in assay [5] was -100% [at 11.4 µM].
Turning to `OCC1OC(c2ccccc2)C=CC1Oc1cc(Cl)cc(Cl)c1` (centres undefined), the Potency result in assay [1] and in assay [3] was “inactive” throughout. Moreover, the activity change, negative = inhibition in assay [2] was 5.16% [at 11.4 µM].
For `O=C1C=CC2(OCCCO2)C(Br)=C1`, the Potency entry in assay [1] and in assay [3] was “inactive” in each case. Besides, the activity change, negative = inhibition in assay [2] was -14% [at 11.4 µM].
Turning to `C=CCC1(c2ccccc2)Oc2ccc(C)cc2-c2nc3cc(Cl)c(Cl)cc3nc21` (centres undefined), the Potency entry in assay [1], in assay [3] and in assay [4] was “inactive” in each case. In addition, the activity change, negative = inhibition in assay [2] is -28.2% [at 11.4 µM].
`CCC(=O)[C@@]1(O)C(=O)N2C(=C3C(=O)OCCC31)N(Cc1ccccc1)C(C)=C(C(=O)OC)C2c1ccccc1` (some centres undefined): the Potency result in assay [1], in assay [3] and in assay [4] was “inactive” throughout. The activity change, negative = inhibition in assay [2] was -16% [at 11.4 µM].
`C/C(CCC(=O)OC[C@@H]1O[C@H](C#Cc2ccccc2)C=C[C@@H]1Oc1ccc(C)cc1)=N/O[C@@H](C)c1cn([C@H](CO)Cc2ccccc2)nn1`: the Potency in assay [1] was 3.16 µM (active); in assay [2], 3.98 µM (active) and 3.16 µM (active); in assay [4], 3.98 µM (active). Moreover, the activity change, positive = activation in assay [5] was -114% [at 11.4 µM] and -117% [at 11.4 µM].
Turning to `COC(=O)[C@@H]1CC[C@H](C)[C@@H](c2ccc(C)cc2)N1C(=O)c1ccc(/C=N\O[C@@H](C)c2cn([C@H](CO)Cc3ccccc3)nn2)cc1`, the Potency in assay [1] is 3.16 µM (active) and 2.51 µM (active); in assay [2] it was 1.26 µM (active) and 3.16 µM (active); in assay [4], 3.98 µM (active). Also, in assay [5], the activity change, positive = activation is -62.7% [at 11.4 µM] and -101% [at 11.4 µM].
For `CCCCOC(OCCCC)[C@H](O)CSc1ccc2ccccc2c1`, the Potency in assay [1] was 2 µM (active); in assay [2], 5.01 µM (active); in assay [4], 3.16 µM (active). Further, the activity change, positive = activation in assay [5] is -60.8% [at 11.4 µM].
